The text below walks through data of PMC7862700, “An all-to-all approach to the identification of sequence-specific readers for epigenetic DNA modifications on cytosine”.

What all share (test): DAPPL (digital affinity profiling via proximity ligation, sequencing); 10 mM Tris-HCl pH 7.5, 50 mM NaCl, 1 mM DTT, 4% glycerol, room temperature, 30 min; GST-TFs on glutathione beads, 16-mer random dsDNA library, 0.1% formaldehyde crosslink after washing; high values mean tight binding
One experiment concerns the target T1, FEV (Homo sapiens, UniProt Q99581 1-238).
T1 sequence: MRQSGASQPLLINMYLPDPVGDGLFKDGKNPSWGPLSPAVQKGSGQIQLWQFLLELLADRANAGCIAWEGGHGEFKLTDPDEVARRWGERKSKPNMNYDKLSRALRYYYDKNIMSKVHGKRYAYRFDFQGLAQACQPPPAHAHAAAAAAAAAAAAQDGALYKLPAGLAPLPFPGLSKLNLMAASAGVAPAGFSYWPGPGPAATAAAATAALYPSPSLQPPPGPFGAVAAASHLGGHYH
Conditions: protein: recombinant; tags: N-terminal GST; dsDNA, one strand shown. The procedure, abridged:
(§1)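 In yeast, human transcription factors were expressed with a GST fusion, then pulled down on glutathione beads and given DNA barcodes. Pooled with a tag-only sample, they were exposed to 200 nmole of a 16-mer random double-stranded DNA library (Tris/NaCl/DTT/glycerol buffer, room temperature, 30 min), washed, crosslinked with 0.1% formaldehyde, proximity-ligated using BsaI/T4 ligase for 1 h at 37 °C, PCR-amplified and read on an Illumina NextSeq500. Each hexamer's frequency of reads for a factor, divided by the matching frequency for the tag-only sample, gives the binding signal.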

Another experiment concerns the target ETV5 (Homo sapiens, UniProt P41161 1-510). Conditions: protein: recombinant; tags: N-terminal GST; dsDNA, one strand shown. Summed up:
as §1

For the next experiment, the target named is HSF1 (Homo sapiens, UniProt Q00613 1-529). The following applies: protein: recombinant; tags: N-terminal GST; chain copies: 3; dsDNA, one strand shown. Summed up:
as §1

The next experiment concerns the target T2, SPIC (Homo sapiens, UniProt Q8N5J4 1-248).
T2 sequence: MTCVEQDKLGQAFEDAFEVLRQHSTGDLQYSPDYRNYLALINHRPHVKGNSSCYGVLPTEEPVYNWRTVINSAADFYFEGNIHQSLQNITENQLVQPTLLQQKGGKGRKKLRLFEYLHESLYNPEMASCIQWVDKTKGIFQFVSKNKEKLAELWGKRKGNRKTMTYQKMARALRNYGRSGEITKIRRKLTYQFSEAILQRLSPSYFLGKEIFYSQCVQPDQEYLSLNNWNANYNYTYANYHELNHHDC
The following applies: protein: recombinant; tags: N-terminal GST; dsDNA, one strand shown. Summed up: as §1

In the next experiment the target is ELF4 (Homo sapiens, UniProt Q99607 1-663). The following applies: protein: recombinant; tags: N-terminal GST; dsDNA, one strand shown. Summed up:
as §1

For the next experiment, the target named is T3, ELK4 (Homo sapiens, UniProt P28324-2 1-405).
T3 sequence: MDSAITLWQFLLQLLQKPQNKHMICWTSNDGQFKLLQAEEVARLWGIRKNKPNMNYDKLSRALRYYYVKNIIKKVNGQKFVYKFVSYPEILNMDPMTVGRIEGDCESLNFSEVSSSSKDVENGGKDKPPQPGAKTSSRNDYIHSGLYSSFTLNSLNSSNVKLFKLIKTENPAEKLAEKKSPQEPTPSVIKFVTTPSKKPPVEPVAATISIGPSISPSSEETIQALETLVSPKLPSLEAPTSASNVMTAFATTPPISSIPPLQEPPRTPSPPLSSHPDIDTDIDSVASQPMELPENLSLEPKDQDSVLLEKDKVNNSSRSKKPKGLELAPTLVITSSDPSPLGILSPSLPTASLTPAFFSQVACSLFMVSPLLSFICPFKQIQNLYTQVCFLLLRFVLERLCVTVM
The following applies: protein: recombinant; tags: N-terminal GST; dsDNA, one strand shown. Summed up:
as §1

For a further experiment, the target named is T4, ETV2 (Homo sapiens, UniProt O00321 1-342).
T4 sequence: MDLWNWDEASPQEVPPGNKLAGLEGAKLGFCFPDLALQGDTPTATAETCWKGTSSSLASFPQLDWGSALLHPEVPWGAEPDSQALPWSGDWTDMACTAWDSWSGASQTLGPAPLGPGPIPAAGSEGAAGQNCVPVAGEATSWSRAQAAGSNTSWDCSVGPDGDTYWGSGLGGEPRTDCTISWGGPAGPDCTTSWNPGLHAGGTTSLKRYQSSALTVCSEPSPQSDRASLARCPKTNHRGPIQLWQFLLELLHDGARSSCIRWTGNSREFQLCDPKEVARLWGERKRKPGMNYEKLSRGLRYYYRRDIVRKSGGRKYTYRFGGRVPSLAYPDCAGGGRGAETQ
Conditions: protein: recombinant; tags: N-terminal GST; dsDNA, one strand shown. The procedure, abridged: as §1

In another experiment the target is T5, ELF3 (Homo sapiens, UniProt P78545 1-371).
T5 sequence: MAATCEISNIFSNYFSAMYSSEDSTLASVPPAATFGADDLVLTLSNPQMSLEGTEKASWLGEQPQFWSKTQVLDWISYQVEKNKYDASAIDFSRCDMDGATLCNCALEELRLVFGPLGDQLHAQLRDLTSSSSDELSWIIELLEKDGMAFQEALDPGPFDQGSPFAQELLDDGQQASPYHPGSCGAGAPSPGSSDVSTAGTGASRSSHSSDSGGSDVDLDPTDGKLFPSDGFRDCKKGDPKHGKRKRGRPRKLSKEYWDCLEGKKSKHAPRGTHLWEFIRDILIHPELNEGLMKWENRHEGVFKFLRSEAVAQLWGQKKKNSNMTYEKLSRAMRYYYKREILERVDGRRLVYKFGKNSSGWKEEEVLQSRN
Conditions: protein: recombinant; tags: N-terminal GST; dsDNA, one strand shown. Summed up:
as §1

In the next experiment the target is CRX (Homo sapiens, UniProt O43186 1-299). The following applies: protein: recombinant; tags: N-terminal GST; dsDNA, one strand shown. The procedure, abridged:
as §1

A further experiment addresses ETV1 (Homo sapiens, UniProt P50549 1-477). Conditions: protein: recombinant; tags: N-terminal GST; dsDNA, one strand shown. Summed up:
as §1

A further experiment deals with T6, ERF (Homo sapiens, UniProt P50548 1-548).
T6 sequence: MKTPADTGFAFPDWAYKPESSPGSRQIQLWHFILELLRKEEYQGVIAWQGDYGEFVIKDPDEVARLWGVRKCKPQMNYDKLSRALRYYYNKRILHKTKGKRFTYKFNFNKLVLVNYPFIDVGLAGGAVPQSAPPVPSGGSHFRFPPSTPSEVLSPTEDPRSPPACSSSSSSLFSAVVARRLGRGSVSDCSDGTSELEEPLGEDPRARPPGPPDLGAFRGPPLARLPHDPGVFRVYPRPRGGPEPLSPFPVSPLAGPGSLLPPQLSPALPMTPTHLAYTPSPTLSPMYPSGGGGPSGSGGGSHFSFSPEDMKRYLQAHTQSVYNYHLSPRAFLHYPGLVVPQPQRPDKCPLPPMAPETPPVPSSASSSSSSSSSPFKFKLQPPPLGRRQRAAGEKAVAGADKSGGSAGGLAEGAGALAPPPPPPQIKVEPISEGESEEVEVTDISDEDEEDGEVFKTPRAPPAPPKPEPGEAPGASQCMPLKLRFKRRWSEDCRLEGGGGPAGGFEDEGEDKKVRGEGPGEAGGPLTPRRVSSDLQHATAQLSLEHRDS
Conditions: protein: recombinant; tags: N-terminal GST; dsDNA, one strand shown. The procedure, abridged: as §1

The next experiment addresses T7, ETV3L (Homo sapiens, UniProt Q6ZN32 1-361).
T7 sequence: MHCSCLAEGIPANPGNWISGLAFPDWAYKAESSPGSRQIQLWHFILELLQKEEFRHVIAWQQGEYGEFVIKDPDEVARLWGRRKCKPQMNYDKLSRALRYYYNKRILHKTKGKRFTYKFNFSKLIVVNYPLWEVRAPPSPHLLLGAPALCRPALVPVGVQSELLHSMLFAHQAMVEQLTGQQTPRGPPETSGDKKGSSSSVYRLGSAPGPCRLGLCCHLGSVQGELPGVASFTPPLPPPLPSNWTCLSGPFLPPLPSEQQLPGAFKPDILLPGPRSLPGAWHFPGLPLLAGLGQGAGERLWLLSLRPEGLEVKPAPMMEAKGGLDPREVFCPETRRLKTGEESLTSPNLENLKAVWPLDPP
Conditions: protein: recombinant; tags: N-terminal GST; dsDNA, one strand shown. Summed up:
as §1

Another experiment addresses T8, ETS2 (Homo sapiens, UniProt P15036 1-469).
T8 sequence: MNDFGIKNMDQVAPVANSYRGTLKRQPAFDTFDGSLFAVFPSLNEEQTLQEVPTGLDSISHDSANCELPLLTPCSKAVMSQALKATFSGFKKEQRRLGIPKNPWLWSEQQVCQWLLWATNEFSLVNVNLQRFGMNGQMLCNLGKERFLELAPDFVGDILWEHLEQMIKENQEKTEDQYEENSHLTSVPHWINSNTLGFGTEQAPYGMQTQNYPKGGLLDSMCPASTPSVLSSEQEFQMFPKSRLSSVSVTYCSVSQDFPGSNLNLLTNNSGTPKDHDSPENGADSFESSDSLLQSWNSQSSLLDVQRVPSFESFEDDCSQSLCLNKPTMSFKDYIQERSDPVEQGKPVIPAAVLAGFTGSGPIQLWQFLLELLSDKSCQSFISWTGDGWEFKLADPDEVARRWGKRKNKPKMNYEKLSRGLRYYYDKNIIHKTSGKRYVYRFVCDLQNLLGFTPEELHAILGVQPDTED
The following applies: protein: recombinant; tags: N-terminal GST; dsDNA, one strand shown. Summed up:
as §1

Another experiment concerns the target T9, SPDEF (Homo sapiens, UniProt O95238 1-335).
T9 sequence: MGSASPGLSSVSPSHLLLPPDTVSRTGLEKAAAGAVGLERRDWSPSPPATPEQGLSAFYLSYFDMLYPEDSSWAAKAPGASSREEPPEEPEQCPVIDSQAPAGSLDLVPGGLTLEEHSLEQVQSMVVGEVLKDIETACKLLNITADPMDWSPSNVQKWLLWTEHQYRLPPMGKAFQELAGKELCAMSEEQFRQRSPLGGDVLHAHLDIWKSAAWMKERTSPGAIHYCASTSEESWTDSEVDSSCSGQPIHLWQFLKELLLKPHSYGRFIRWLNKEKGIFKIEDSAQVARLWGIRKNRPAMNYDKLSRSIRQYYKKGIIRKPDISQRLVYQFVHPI
Conditions: protein: recombinant; tags: N-terminal GST; dsDNA, one strand shown. The procedure, abridged:
as §1

A further experiment addresses T10, ETV7 (Homo sapiens, UniProt Q9Y603 1-341).
T10 sequence: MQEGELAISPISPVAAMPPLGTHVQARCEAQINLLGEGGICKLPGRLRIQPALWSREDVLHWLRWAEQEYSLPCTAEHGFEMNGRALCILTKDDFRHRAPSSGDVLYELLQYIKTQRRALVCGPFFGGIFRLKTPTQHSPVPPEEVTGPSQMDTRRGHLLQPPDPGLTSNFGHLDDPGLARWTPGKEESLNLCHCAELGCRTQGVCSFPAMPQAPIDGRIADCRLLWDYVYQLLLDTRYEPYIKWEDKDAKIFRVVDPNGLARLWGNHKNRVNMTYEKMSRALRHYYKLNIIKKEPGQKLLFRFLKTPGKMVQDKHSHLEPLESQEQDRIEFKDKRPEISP
The following applies: protein: recombinant; tags: N-terminal GST; dsDNA, one strand shown. Summed up:
as §1

For another experiment, the target named is T11, ELF5 (Homo sapiens, UniProt Q9UKW6-2 1-255).
T11 sequence: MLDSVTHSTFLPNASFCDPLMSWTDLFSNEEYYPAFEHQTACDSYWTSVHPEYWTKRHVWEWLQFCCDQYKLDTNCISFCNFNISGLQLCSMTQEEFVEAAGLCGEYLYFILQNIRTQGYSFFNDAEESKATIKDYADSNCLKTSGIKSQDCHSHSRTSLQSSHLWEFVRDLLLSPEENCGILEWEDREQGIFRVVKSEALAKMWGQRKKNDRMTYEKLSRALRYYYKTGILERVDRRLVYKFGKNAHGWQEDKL
Conditions: protein: recombinant; tags: N-terminal GST; dsDNA, one strand shown. The procedure, abridged: as §1

The target in a further experiment is T12, ETV3 (Homo sapiens, UniProt P41162-2 1-143).
T12 sequence: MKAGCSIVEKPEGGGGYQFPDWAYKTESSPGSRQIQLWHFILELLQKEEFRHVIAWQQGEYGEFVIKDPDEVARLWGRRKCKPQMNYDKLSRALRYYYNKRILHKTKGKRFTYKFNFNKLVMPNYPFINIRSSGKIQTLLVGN
The following applies: protein: recombinant; tags: N-terminal GST; dsDNA, one strand shown. Summed up: as §1

A further experiment deals with ETV6 (Homo sapiens, UniProt P41212 1-452). The following applies: protein: recombinant; tags: N-terminal GST; dsDNA, one strand shown. Summed up:
as §1

CRX, sequence (O43186 whole entry): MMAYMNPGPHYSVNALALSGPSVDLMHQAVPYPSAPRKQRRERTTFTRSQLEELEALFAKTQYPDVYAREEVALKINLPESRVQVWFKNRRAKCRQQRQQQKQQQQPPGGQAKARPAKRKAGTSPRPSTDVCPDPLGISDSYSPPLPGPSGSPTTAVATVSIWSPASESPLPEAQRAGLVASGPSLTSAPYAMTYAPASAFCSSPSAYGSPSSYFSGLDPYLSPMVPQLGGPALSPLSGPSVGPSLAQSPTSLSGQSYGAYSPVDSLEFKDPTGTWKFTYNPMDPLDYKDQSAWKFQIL
ETV1, sequence (P50549 whole entry): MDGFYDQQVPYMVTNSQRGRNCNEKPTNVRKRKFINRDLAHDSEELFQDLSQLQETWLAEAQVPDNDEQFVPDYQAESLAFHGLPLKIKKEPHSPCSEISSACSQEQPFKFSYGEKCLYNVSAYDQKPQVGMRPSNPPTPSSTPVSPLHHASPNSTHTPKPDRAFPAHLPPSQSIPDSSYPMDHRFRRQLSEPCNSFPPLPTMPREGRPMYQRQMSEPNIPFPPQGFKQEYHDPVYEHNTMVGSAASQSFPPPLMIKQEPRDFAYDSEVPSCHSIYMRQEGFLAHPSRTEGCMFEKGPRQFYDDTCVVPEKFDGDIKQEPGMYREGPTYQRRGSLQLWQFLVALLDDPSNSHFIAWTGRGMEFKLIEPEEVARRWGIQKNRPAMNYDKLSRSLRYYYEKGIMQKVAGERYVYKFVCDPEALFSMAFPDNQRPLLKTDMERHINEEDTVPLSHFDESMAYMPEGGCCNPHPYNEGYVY
ETV6, sequence (P41212 whole entry): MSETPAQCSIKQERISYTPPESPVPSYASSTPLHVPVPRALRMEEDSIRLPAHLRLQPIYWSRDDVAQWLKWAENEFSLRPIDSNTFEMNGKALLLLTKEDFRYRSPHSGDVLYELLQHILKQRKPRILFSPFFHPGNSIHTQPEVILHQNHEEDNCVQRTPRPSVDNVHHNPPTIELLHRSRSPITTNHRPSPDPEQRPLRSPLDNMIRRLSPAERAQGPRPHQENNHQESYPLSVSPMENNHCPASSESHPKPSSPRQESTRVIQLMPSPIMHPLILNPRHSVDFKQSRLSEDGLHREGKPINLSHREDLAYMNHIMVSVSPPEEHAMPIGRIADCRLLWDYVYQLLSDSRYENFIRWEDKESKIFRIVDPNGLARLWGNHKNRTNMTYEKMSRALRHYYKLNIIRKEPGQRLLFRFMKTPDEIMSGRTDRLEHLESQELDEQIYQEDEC
ELF4, sequence (Q99607 whole entry): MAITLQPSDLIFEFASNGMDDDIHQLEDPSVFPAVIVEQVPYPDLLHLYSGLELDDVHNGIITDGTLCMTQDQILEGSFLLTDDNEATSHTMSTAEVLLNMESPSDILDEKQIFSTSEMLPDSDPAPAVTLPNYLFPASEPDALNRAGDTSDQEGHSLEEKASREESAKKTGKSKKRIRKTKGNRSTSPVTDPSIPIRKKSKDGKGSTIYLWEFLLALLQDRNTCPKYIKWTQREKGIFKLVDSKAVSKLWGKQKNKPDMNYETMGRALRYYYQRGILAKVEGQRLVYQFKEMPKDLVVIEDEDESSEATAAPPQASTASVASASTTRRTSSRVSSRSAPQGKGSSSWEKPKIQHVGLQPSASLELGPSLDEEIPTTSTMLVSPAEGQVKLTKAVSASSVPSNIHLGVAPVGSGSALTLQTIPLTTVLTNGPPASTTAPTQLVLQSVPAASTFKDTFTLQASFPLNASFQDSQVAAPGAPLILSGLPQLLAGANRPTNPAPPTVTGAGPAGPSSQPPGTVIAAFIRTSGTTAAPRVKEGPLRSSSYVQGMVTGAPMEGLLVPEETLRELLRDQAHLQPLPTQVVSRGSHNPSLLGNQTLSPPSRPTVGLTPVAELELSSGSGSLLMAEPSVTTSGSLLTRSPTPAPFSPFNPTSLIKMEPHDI
ETV5, sequence (P41161 whole entry): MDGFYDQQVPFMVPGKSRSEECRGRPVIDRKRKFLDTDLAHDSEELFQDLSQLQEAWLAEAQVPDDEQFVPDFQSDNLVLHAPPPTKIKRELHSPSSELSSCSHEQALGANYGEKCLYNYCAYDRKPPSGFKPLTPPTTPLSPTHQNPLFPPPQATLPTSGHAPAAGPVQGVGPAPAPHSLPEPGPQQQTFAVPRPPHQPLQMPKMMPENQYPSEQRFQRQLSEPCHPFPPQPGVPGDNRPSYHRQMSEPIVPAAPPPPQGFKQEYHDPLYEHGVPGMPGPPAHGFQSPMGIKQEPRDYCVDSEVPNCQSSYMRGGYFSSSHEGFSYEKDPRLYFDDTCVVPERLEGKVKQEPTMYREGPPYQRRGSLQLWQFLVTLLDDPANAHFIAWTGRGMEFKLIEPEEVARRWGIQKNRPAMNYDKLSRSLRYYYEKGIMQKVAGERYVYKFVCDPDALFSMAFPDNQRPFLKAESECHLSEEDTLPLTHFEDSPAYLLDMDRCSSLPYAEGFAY
HSF1, sequence (Q00613 whole entry): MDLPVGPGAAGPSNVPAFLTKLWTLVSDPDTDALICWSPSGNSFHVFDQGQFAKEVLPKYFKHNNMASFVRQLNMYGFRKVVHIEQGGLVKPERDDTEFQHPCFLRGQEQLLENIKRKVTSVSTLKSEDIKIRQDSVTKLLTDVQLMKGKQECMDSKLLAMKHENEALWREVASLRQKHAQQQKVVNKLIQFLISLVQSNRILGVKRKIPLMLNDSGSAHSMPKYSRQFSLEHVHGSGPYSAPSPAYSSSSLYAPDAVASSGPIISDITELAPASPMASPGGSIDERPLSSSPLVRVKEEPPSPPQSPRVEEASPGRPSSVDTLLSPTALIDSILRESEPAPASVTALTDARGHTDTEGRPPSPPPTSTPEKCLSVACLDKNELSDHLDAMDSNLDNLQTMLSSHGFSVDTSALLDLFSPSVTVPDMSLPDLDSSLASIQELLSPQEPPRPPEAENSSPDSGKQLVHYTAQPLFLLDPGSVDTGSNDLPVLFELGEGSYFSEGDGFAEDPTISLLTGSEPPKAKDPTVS

Turning to GATATA, the binding signal with FEV is 1.08 fold enrichment (6-mer frequency, TF over GST control); with ETV5 it was 1.13 fold enrichment (6-mer frequency, TF over GST control); with HSF1 it was 1.09 fold enrichment (6-mer frequency, TF over GST control); with SPIC, 1.13 fold enrichment (6-mer frequency, TF over GST control); with ELF4, 1.06 fold enrichment (6-mer frequency, TF over GST control); in the experiment with ELK4, 1.18 fold enrichment (6-mer frequency, TF over GST control). The binding signal was 1.19 fold enrichment (6-mer frequency, TF over GST control) with ETV2; 1.33 fold enrichment (6-mer frequency, TF over GST control) with ELF3; 1.19 fold enrichment (6-mer frequency, TF over GST control) with CRX; 1.08 fold enrichment (6-mer frequency, TF over GST control) in the experiment with ETV1; 1.15 fold enrichment (6-mer frequency, TF over GST control) with ERF; 1.18 fold enrichment (6-mer frequency, TF over GST control) in the experiment with ETV3L. Besides, the binding signal with ETS2 was 1.16 fold enrichment (6-mer frequency, TF over GST control); with SPDEF it was 1.32 fold enrichment (6-mer frequency, TF over GST control); with ETV7 it was 1.1 fold enrichment (6-mer frequency, TF over GST control); with ELF5, 1.13 fold enrichment (6-mer frequency, TF over GST control); in the experiment with ETV3, 1.09 fold enrichment (6-mer frequency, TF over GST control); in the experiment with ETV6, 1.12 fold enrichment (6-mer frequency, TF over GST control).
